Measured values from PubChem BioAssay AID504862 (Sanford-Burnham Center for Chemical Genomics, 2011).
This is one part of the list. Unmarked numbers belong to inactive results.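 The calls were made as follows: active = average inhibition reaching 50% or more with the compound at 20 µM; inactive = the rest.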

System: diaphorase (Clostridium kluyveri)
Experiment: diaphorase inhibitors and chemical oxidizers, confirmation, counter-screen for P. falciparum G6PD inhibitor project, biochemical, fluorescence intensity, 10 µM NADPH (AID 504862);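 also: resorufin red fluorescence formed as diaphorase reduces resazurin using NADPH; 0% = DMSO with enzyme and 100% = DMSO without enzyme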
Details: diaphorase-coupled resazurin reduction, NADPH 10 uM, at 20 µM, active compounds read high

Compound: O=C1NC(=O)N(c2ccccc2)C(=O)/C1=C/c1ccc([N+](=O)[O-])s1
- inhibition: 47.3%
